In PubChem BioAssay (EPA / NIEHS):
Inconclusive results are not listed. More than one record can exist for a structure, and the calls need not agree. The source made the active and inactive calls. The calls were made as follows, unless noted: active = hit-call score of the fitted dose curve at least 0.9, where 1 is the maximum; inconclusive = response in the unintended direction; inactive = score below 0.9.

How the values were obtained:
[1] = molecular target: human Vitamin D Receptor (VDR), VDR (gene 7421) (UniProt P11473); experiment: ATG_VDR_TRANS: Attagene TRANS-FACTORIAL HepG2 Assay for human Vitamin D Receptor (VDR) (AID 2283022)
Sequence of human Vitamin D Receptor (VDR), VDR (gene 7421) (P11473 whole entry, looked up, the tested form may be a part): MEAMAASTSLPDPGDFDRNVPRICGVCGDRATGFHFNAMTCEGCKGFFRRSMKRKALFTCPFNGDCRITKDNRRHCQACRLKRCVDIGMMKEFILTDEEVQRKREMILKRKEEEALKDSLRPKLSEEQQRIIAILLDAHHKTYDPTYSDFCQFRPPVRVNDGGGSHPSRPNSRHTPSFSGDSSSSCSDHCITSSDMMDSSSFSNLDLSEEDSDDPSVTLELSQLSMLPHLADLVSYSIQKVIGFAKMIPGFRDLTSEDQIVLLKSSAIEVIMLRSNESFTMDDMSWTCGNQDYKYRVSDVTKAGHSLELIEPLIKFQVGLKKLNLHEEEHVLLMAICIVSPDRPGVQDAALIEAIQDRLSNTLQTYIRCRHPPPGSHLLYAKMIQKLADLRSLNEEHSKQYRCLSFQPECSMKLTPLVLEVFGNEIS
Method in brief: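 Fluorescence of labelled reporter cDNA fragments, resolved by capillary electrophoresis, gives mRNA induction after 24 h treatment of HepG2 cells carrying transfected Gal4-fusion reporter units. Activity is fitted in the positive direction with DMSO as baseline.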

[2] = molecular target: Estrogen receptor beta (Homo sapiens) (UniProt Q92731); experiment: OT_ER_ERbERb_0480: Odyssey Thera (OT) 8-hour HEK293T Protein-Complementation Assay for Estrogen Receptor-beta/-beta Homodimer (AID 2283357);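 also: active means signal gain over DMSO baseline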
Sequence of Estrogen receptor beta (Homo sapiens) (Q92731 whole entry, looked up, the tested form may be a part): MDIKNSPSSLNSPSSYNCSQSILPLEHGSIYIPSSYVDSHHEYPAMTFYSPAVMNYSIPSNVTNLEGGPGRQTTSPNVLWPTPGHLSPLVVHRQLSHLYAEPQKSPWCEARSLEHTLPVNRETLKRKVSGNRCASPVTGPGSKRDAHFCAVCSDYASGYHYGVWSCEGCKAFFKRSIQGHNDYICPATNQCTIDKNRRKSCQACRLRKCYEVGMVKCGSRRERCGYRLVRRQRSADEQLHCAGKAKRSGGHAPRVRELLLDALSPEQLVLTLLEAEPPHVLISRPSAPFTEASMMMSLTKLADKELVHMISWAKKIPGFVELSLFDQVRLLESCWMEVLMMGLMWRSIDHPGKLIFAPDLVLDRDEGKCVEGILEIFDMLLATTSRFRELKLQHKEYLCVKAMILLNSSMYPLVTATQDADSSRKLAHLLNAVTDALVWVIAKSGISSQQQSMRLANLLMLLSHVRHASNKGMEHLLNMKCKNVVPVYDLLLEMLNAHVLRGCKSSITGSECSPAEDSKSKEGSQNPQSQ
Method in brief: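 Readout: increase in mean fluorescence intensity (nucleus for agonists; nucleus plus cytoplasm for antagonists) relative to DMSO, from a reporter-fragment complementation of human ER-beta LBD homodimer in HEK293T cells dosed 8 hours.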

[3] = molecular target: Estrogen receptor beta (Homo sapiens) (UniProt Q92731); experiment: OT_ER_ERbERb_1440: Odyssey Thera (OT) 24-hour HEK293T Protein-Complementation Assay for Estrogen Receptor-beta/-beta Homodimer (AID 2283380);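 also: fluorescence gain from ER beta LBD homodimer complementation read by laser scanning cytometry; scored as signal increase over DMSO baseline for both agonists and antagonists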
Method in brief: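 HEK293T cells stably expressing human ER-beta LBD (aa 310-547) PCA homodimer pair, dosed 24 h; formaldehyde-fixed, Draq5-stained. Readout: increase in nuclear (agonist) or nuclear plus cytoplasmic (antagonist) fluorescence intensity versus DMSO, gain-of-signal fitting.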

[4] = molecular target: Peroxisome proliferator-activated receptor gamma (Homo sapiens) (UniProt P37231); experiment: OT_PPARg_PPARgSRC1_0480: Odyssey Thera (OT) 8-hour Protein-Complementation Assay for Peroxisome Proliferator-activated Receptor Gamma / SRC-1 Co-activator (AID 2283387);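 also: nuclear to cytoplasmic split Venus YFP fluorescence ratio reporting PPARg SRC-1 interaction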
Sequence of Peroxisome proliferator-activated receptor gamma (Homo sapiens) (P37231 whole entry, looked up, the tested form may be a part): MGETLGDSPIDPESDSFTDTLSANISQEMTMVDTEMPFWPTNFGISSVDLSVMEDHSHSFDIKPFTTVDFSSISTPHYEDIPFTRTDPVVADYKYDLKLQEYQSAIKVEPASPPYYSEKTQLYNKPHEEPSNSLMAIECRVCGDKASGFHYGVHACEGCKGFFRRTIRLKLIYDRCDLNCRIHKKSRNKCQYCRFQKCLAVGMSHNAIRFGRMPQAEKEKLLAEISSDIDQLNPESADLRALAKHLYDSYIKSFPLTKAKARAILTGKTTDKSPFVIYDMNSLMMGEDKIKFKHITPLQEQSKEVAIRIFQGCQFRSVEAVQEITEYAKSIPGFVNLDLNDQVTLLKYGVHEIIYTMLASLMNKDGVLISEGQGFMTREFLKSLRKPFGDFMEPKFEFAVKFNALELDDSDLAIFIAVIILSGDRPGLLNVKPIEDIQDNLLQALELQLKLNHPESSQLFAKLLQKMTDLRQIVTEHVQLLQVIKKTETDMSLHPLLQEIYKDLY
Method in brief: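 Read-out: 488 nm N/C fluorescence ratio from complemented Venus YFP fragments, ≥350 cells per image, gain-of-signal fitted against DMSO baseline. Fusions of PPARg/SRC-1 with IFP1/IFP2 expressed transiently in HEK293T; compounds applied 8 h.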

[5] = molecular target: Peroxisome proliferator-activated receptor gamma (Homo sapiens) (UniProt P37231); experiment: OT_PPARg_PPARgSRC1_1440: Odyssey Thera (OT) 24-hour Protein-Complementation Assay for Peroxisome Proliferator-activated Receptor Gamma/ SRC-1 Co-activator (AID 2283388);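 also: nuclear to cytoplasmic ratio of reconstituted Venus YFP fluorescence in fixed imaged cells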
Method in brief: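 Transient HEK293T, YFP fragments 1-158/159-239 (mutant IFP1/IFP2) fused to PPARg/SRC-1; 24 h dosing; fix 4% formaldehyde, Draq5; Opera imaging 488/635 nm; N/C ratio, gain vs DMSO.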

[6] = ACEA_AR_antagonist_AUC_viability: ACEA Biosciences xCELLigence Real-Time Cell Analysis on Androgen Receptor Antagonism for Viability (AID 2283776);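 also: 22Rv1 human prostate cancer cells growing on impedance electrode plates; area under impedance growth curve at 80 h after dosing as viability; hits lower the growth signal relative to DMSO meaning cytotoxicity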
Method in brief: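 Real-time electrical impedance tracks 22Rv1 proliferation after continuous compound exposure (top 100 uM final, 1:4 steps, 8 concentrations). The 80 h area-under-curve serves as the cytotoxicity readout relative to DMSO.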

[7] = ATG_ERE_CIS: Attagene CIS-FACTORIAL HepG2 Assay for Estrogen Response Element (ERE) (AID 2282940; active = hit-call score of the fitted dose curve at least 0.9, where 1 is the maximum; inactive = score below 0.9); conditions: HepG2 ERE cis-reporter, Attagene RNA transcript; actives raise or lower the signal
Method in brief: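 Measuring endogenous transcription factor output, the assay doses transfected HepG2 cells for 24 hours and quantifies reporter transcripts by fluorescent RT-PCR and capillary electrophoresis, with DMSO as baseline.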

[8] = molecular target: Estrogen receptor (Homo sapiens) (UniProt P03372); experiment: ATG_ERa_TRANS: Attagene TRANS-FACTORIAL HepG2 Assay for human Estrogen Receptor alpha (ERa) (AID 2282970); conditions: HepG2 Attagene TRANS ERa GAL4 reporter, mRNA
Sequence of Estrogen receptor (Homo sapiens) (P03372 whole entry, looked up, the tested form may be a part): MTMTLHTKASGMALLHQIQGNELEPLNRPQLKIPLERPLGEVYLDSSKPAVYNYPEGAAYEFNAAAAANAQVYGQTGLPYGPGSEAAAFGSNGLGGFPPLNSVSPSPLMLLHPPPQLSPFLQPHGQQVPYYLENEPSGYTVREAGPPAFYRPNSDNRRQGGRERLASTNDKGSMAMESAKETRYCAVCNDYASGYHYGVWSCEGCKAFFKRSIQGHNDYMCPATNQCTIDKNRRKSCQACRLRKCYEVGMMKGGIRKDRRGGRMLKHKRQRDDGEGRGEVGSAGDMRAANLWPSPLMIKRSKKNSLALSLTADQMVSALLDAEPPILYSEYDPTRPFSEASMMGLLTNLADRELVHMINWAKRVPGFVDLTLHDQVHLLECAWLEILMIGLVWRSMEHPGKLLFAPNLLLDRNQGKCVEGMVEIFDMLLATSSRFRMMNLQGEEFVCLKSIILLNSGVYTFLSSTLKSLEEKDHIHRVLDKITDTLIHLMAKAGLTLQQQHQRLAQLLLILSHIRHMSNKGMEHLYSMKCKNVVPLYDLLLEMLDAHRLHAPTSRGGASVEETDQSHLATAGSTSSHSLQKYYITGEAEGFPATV
Method in brief: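 Transactivation via ERa-Gal4 chimera in HepG2; 24 hour incubation; reporter mRNA detected by fluorescence RT-PCR and capillary electrophoresis.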

[9] = molecular target: Steroid hormone receptor ERR1 (Homo sapiens) (UniProt P11474); experiment: ATG_ERRa_TRANS: Attagene TRANS-FACTORIAL HepG2 Assay for human Estrogen-Related Receptor alpha (ERRa) (AID 2282971); conditions: HepG2 Attagene TRANS reporter, ERRa transactivation
Sequence of Steroid hormone receptor ERR1 (Homo sapiens) (P11474 whole entry, looked up, the tested form may be a part): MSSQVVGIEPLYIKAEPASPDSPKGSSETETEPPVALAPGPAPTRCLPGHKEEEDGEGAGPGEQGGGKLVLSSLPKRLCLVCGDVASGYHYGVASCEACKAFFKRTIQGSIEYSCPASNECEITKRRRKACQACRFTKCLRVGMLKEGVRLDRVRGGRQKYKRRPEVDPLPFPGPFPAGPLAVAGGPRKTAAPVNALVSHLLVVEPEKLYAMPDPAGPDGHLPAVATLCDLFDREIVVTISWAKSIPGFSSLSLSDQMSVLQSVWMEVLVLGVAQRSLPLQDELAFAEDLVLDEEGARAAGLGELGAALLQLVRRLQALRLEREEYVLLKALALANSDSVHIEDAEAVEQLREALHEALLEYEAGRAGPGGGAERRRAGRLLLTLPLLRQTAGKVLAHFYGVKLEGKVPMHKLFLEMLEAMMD
Method in brief: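 HepG2 cells were transiently transfected with multiple GAL4-UAS reporter units, then dosed with compound for 24 h. Total RNA was reverse-transcribed, reporter cDNA PCR-amplified and fluorescently labelled, and fragments resolved by capillary electrophoresis; induction was compared with DMSO.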

[10] = molecular target: Retinoic acid receptor RXR-alpha (Homo sapiens) (UniProt P19793); experiment: ATG_RXRa_TRANS: Attagene TRANS-FACTORIAL HepG2 Assay for human Retinoid X Receptor alpha (RXRa) (AID 2283012)
Sequence of Retinoic acid receptor RXR-alpha (Homo sapiens) (P19793 whole entry, looked up, the tested form may be a part): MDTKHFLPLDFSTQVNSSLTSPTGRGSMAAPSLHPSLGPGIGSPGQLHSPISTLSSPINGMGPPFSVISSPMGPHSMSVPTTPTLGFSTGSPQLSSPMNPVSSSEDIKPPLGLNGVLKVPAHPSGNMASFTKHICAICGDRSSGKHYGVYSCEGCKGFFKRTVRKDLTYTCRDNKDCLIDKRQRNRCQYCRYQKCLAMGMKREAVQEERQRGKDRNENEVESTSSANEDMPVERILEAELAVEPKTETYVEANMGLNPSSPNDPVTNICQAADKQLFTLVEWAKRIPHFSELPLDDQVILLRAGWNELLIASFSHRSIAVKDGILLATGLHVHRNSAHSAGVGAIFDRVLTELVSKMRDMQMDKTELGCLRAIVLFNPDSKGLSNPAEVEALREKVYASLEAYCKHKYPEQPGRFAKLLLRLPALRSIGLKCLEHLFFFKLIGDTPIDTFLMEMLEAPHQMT
Method in brief: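 Cells (HepG2) carried transiently transfected GAL4-responsive reporter units. Following a 24 h chemical incubation, reporter mRNA induction was read via RT-PCR fragment analysis; DMSO served as negative control and baseline.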

[11] = BSK_3C_TissueFactor: BioMAP Diversity Plus: 3C Assay for Tissue Factor Biomarker Activity (AID 2282997; active = hit-call score of the fitted dose curve at least 0.9, where 1 is the maximum; inactive = score below 0.9); conditions: BioMAP 3C HUVEC, tissue factor biomarker readout; actives raise or lower the signal
Method in brief: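 Values derive from bidirectional curve fitting against DMSO of Tissue Factor ELISA signals, taken 24 h after dosing primary human umbilical vein endothelial cells.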

[12] = BSK_3C_uPAR: BioMAP Diversity Plus: 3C Assay for Urokinase-type plasminogen activator receptor (uPAR) Biomarker Activity (AID 2282998; active = hit-call score of the fitted dose curve at least 0.9, where 1 is the maximum; inactive = score below 0.9); conditions: BioMAP 3C HUVEC, uPAR biomarker ELISA; actives raise or lower the signal
Method in brief: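 Readout: ELISA for surface uPAR. System: human umbilical vein endothelial primary cells, 24 h after chemical exposure. Analysis: bidirectional fit, DMSO baseline.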

[13] = BSK_4H_Eotaxin3: BioMAP Diversity Plus: 4H Assay for Eotaxin 3 Biomarker Activity (AID 2283000; active = hit-call score of the fitted dose curve at least 0.9, where 1 is the maximum; inactive = score below 0.9); conditions: primary human endothelial cells (HUVEC); actives raise or lower the signal
Method in brief: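 Endothelial primary cells (human umbilical vein) exposed to compound for 24 h. ELISA detection of Eotaxin-3.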

[14] = read-out: Interleukin-1 alpha (IL1a), IL1A (gene 3552); experiment: BSK_BE3C_IL1a: BioMAP Diversity Plus: BE3C Assay for Interleukin-1 alpha (IL1a) Biomarker Activity (AID 2283016; active = hit-call score of the fitted dose curve at least 0.9, where 1 is the maximum; inactive = score below 0.9); conditions: primary human bronchial epithelial cells; actives raise or lower the signal
Method in brief: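 Cultures of primary human bronchial epithelial cells receive test chemical. After 24 h, IL-1a is quantified by ELISA, while parallel wells are fixed in TCA and SRB-stained for total protein. Changes in either direction are fitted relative to DMSO.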

[15] = read-out: Monokine induced gamma interferon (MIG), CXCL9 (gene 4283); experiment: BSK_3C_MIG: BioMAP Diversity Plus: 3C Assay for Monokine induced gamma interferon (MIG) Biomarker Activity (AID 2283021; active = hit-call score of the fitted dose curve at least 0.9, where 1 is the maximum; inactive = score below 0.9;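 as to AC50: MIG protein level measured by immunoassay in the treated endothelial cultures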); conditions: primary human endothelial cells (HUVEC); actives raise or lower the signal
Method in brief: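 After 24 h of treatment, human umbilical vein endothelial cultures (3C system) had their MIG biomarker level determined by ELISA, with DMSO serving as negative control.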

[16] = CCTE_Harrill_HTTr_CellCount_MCF7: CCTE's Cell Proliferation Assessment for the High-Throughput Transcriptomics (HTTr) Platform, Harrill Lab (AID 2284012);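 also: count of Hoechst-stained nuclei per well by high-content imaging in MCF-7 cells; cells exposed to compound for six hours; intended direction is loss of nuclei count meaning fewer cells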
Method in brief: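 Nuclei counting (Hoechst, high content imaging) in MCF-7 after a 6 h treatment at eight concentrations. Activity fitted bidirectionally, DMSO as negative control.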

[17] = molecular target: Retinoic acid receptor RXR-alpha (Homo sapiens) (UniProt P19793); experiment: OT_NURR1_NURR1RXRa_0480: Odyssey Thera (OT) 8-hour HEK293T Protein Complementation Assay for Nurr1/retinoid X receptor (RXR) (AID 2283385)
Method in brief: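 Compounds are applied to HEK293T cells carrying Nurr1 and RXRα linked to reporter fragments. After 8 h, fluorescence intensity reports heterodimer formation, with DMSO as baseline.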

[18] = molecular target: Estrogen-related receptor gamma (Homo sapiens) (UniProt P62508); experiment: ATG_ERRg_TRANS: Attagene TRANS-FACTORIAL HepG2 Assay for human Estrogen-Related Receptor gamma (ERRg) (AID 2282977); conditions: HepG2 Attagene TRANS reporter, ERRg transactivation;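 also: hits increase reporter signal over DMSO so potencies reflect activators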
Sequence of Estrogen-related receptor gamma (Homo sapiens) (P62508 whole entry, looked up, the tested form may be a part): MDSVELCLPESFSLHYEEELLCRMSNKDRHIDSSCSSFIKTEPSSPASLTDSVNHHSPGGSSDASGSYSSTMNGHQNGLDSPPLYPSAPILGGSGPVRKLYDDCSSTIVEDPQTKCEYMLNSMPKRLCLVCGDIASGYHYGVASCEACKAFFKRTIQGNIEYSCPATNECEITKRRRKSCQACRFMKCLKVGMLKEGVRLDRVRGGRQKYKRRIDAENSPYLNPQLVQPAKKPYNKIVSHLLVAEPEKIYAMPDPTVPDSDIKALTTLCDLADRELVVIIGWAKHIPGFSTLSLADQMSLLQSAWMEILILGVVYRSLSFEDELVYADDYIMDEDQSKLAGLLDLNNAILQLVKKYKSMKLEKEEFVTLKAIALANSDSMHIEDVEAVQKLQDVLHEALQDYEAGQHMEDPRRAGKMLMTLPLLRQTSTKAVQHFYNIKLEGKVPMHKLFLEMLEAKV
Method in brief: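 Transient HepG2 transfectants, 24 h compound exposure, GAL4-UAS reporter mRNA by RT-PCR/6-FAM labelling/capillary electrophoresis; positive direction vs DMSO.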

[19] = ACEA_AR_agonist_AUC_viability: ACEA Biosciences xCELLigence Real-Time Cell Analysis on Androgen Receptor Agonism for Viability (AID 2283775);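 as to AC50: viability read 80 hours after compound addition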
Method in brief: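 Read-out is area under the impedance curve at 80 h post-dose in 22Rv1 cells, with DMSO as baseline and signal loss taken as reduced viability. Compounds ran in duplicate from 100 uM final.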

[20] = molecular target: Bile acid receptor (Homo sapiens) (UniProt Q96RI1); experiment: ATG_FXR_TRANS: Attagene TRANS-FACTORIAL HepG2 Assay for Farnesoid X Receptor (FXR) (AID 2282979); conditions: HepG2 Attagene TRANS FXR-GAL4 reporter transcription;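 also: hits raise reporter mRNA above DMSO so AC50 marks FXR activation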
Sequence of Bile acid receptor (Homo sapiens) (Q96RI1 whole entry, looked up, the tested form may be a part): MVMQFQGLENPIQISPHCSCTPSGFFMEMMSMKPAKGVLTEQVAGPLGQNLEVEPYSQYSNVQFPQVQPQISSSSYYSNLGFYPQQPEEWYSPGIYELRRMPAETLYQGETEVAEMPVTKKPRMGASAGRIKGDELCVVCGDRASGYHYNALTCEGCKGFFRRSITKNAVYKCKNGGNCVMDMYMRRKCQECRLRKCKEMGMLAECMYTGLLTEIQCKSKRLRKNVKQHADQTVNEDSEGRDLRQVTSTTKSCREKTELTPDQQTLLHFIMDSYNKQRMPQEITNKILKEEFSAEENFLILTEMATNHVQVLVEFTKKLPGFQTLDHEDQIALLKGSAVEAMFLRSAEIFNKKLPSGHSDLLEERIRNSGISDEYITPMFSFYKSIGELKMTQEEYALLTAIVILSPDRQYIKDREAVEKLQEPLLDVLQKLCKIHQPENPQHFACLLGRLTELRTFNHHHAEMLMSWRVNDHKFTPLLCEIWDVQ
Method in brief: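 Chimeric FXR-GAL4 activity in transiently transfected human HepG2 liver cells is scored as induction of reporter mRNA after 24 h of dosing. Detection uses RT-PCR with fluorescent labelling and capillary electrophoresis, with DMSO serving as baseline.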

Measured: AC50

CC[N+](=O)[O-]
inactive: [1] | [2] | [3] | [4] | [5] | [6]

COc1cc(OC)c(OC)cc1C=O
inactive: [8] | [9] | [10] | [1]
active: [7] 27.6 µM

O=C1C=CC(=O)C=C1
inactive: [11] | [12] | [10] | [14] | [15] | [16]
active: [11] 33.2 µM | [12] 12.8 µM | [13] 20 µM | [14] 33 µM | [15] 35.6 µM

NNc1ccccc1
inactive: [10]

Oc1ccc(Cl)cc1
inactive: [10] | [17] | [4] | [5] | [6] | [16]

O=S(=O)(c1ccccc1)c1ccccc1
inactive: [9] | [18] | [11] | [12] | [13] | [10] | [14] | [15] | [16]

Nc1ccc(Cl)c(Cl)c1
active: [6] 1.14 µM
inactive: [18] | [10] | [1] | [2] | [3] | [17] | [4] | [5] | [19] | [16]

C=C(Cl)CCl
inactive: [7] | [8]

S=c1[nH]c2ccccc2[nH]1
inactive: [9] | [18]

CCCCCCCCCCCCCCCC[N+](C)(C)C
active: [19] 5.58 µM | [6] 6.1 µM
inactive: [1] | [2] | [3] | [4] | [5]

ClC1=C(Cl)[C@]2(Cl)[C@@H]3[C@@H](Cl)[C@H](Cl)C[C@@H]3[C@@]1(Cl)C2(Cl)Cl
inactive: [7] | [9] | [18] | [20]

CC(C)c1ccc(O)cc1
inactive: [18] | [10] | [4] | [5] | [19] | [6]
active: [2] 57.9 µM | [3] 50 µM

CCCCNP(N)(N)=S
inactive: [7] | [8] | [20]

O=C(NCNC(=O)NC1C(=O)NC(=O)N1CO)NC1C(=O)NC(=O)N1CO (stereo not drawn)
inactive: [18] | [3] | [17] | [4] | [5] | [19] | [6]

[Cl][Sb]([Cl])[Cl]
inactive: [16]

CN(C)CCC#N
inactive: [7] | [10] | [1]

CCOC(=O)N(C)N=O
inactive: [9] | [10]

O=C(O)CCl
inactive: [18] | [10] | [2] | [3] | [17] | [4] | [5] | [19]

CC=Cc1ccc2c(c1)OCO2
inactive: [10] | [1]

Nc1ccccc1
inactive: [10] | [17] | [4] | [5] | [19] | [6] | [16]

COCC(=O)N(c1c(C)cccc1C)N1CCOC1=O
inactive: [9] | [20] | [11] | [12] | [13] | [10] | [14] | [15]

c1cc(OCC2CO2)ccc1Cc1ccc(OCC2CO2)cc1 (stereo not drawn)
inactive: [7] | [1] | [16]

CCC1CCC(=O)O1 (stereo not drawn)
inactive: [2] | [3] | [6]

C[C@]12CC[C@H]3[C@@H](CC[C@@]45O[C@@H]4C(O)=C(C#N)C[C@]35C)[C@@H]1CC[C@@H]2O
inactive: [1] | [16]

CCC(Br)(CC)C(=O)NC(N)=O
inactive: [20] | [10]

[CH3][Sn]([CH3])([Cl])[Cl]
inactive: [9] | [18] | [1] | [17] | [4] | [5] | [19] | [6]

C=CC(=O)OC
inactive: [20]

CN(C)C(=O)C(c1ccccc1)c1ccccc1
inactive: [10] | [2] | [3] | [17] | [4] | [5] | [19] | [6] | [16]

O=C(CCl)c1ccccc1
active: [11] 5.4 µM | [12] 6.89 µM | [13] 4.98 µM | [14] 32.6 µM | [15] 9.6 µM | [19] 78.5 µM | [6] 69.7 µM
inactive: [3] | [17] | [4] | [5] | [16]
